# Measurements taken from PubChem BioAssay AID1851 (National Center for Advancing Translational Sciences (NCATS), 2009).
# Several values for one entry are separate records, joined by “and”; a condition that tells them apart may be missing. Equal entries are not always repeated. In all, about 16,000 compounds went through this assay and about 2,600 (16%) were called active. Not shown: some 20% with an inconclusive outcome. Calls come from the whole dose curve; as a rule, active = well fitted curve in the direction sought with a large enough effect; inconclusive = small, poorly fitted or top-dose-only effect, or effect the other way; inactive = no such curve, though single readings can be large or run the other way. This excerpt belongs to a sample that is enriched for actives. Some structures have more than one record in an assay (separate samples or runs), and their calls can disagree.
# Target: Cytochrome P450 2D6 (Homo sapiens) (UniProt P10635)
# Test: Cytochrome panel assay with activity outcomes
# Settings: recombinant CYP, pro-luciferin dealkylation, luminescence, p450-cyp2d6; series mostly up to 57.1 µM; activity, negative = inhibition: at the top concentration
# Description: The P450 gene superfamily is involved in the metabolism and clearance of xenobiotics. This assay used various human CYP P450 isozymes to measure the dealkylation of various pro-luciferin substrates to luciferin. The luciferin is then measured by luminescence after the addition of a luciferase detection reagent. Pro-luciferin substrate concentration in the assay was equal to its KM for its CYP P450 isozyme. Inhibitors and some substrates limit the production of luciferin, and decrease measured luminescence.
# NCGC Assay Protocol Summary:
# 1, Reagent, 2 uL, Isozyme and Pro-Luciferin
# 2, Library compounds, 23 nl, 40 uM to 0.24 nM dilution series
# 3, Controls, 23 nl, Isozyme specific inhibitor
# 4, Reagent, 2 uL, NADPH regeneration solution
# 5, Incubation time, 60 min, Isozyme specific temperature
# 6, Reagent, 4ul, Detection reagent
# 7, Incubation time, 20 min, Isozyme specific temperature
# 8, Detection, 1 sec, ViewLux luminescent read
# The luciferase-based P450-GloTM Screening Systems were obtained from Promega (Madison, WI) for CYP 1A2 (V9770), CYP 2C9 (V9790), CYP2 C19 (V9880), CYP 2D6 (V9890), and CYP 3A4 Luciferin-PPXE (V9910) and were adapted for 1,536-well microplates and an automated protocol. The control compounds furafylline for 1A2 (F124), sulfaphenazole for CYP 2C9 (S0758), ketoconazole for CYP 2C19 (K1003), quinidine for 2D6 (Q3625), and ketoconazole for 3A4 (K1003) were purchased from Sigma Aldrich (St. Louis, MO). Recombinant P450 enzymes were obtained from baculovirus constructs expressed in insect cells (BD/Gentest).
# Medium-binding white solid Kalypsys plates used. Mixtures kept on ice. 1A2: 10 nM 1A2, 100 uM Luc-ME, 100 mM KPO4; 2C9: 10 nM 2C9, 100 uM Luc-H, 25 mM KPO4; 2C19: 5 nM 2C19, 10 uM Luc-H EGE, 50 mM KPO4; 2D6: 5 nM 2D6, 30 uM Luc-ME EGE, 100 mM KPO4; 3A4: 10 nM, 25 uM Luc-PPXE. All amounts are reflected in their final concentration, working concentration is 2x.
# NADPH regeneration solution: 1.3 mM NADP+, 3.3 mM glucose-6-phosphate, 3.3 mM MgCl2, 0.4 U/mL glucose-6-phosphate dehydrogenase for all isozymes, 200 mM KPO4 for 3A4. Mixture prepared at RT but kept on ice during automated run.
# RT incubation in auxilliary plate hotel for 1A2, 2D6, and 3A4; 37C for 2C9 and 2C19.
# Keywords: P450, CYP1A2, CYP2C19, CYP2C9, CYP2D6, CYP3A4, Luciferase, MLSMR, MLSCN, NIH Roadmap, qHTS, NCGC
# % is set by controls: 0 for no effect and ±100 for the full control effect.
# Chain of Cytochrome P450 2D6 (Homo sapiens) (P10635 whole entry, looked up): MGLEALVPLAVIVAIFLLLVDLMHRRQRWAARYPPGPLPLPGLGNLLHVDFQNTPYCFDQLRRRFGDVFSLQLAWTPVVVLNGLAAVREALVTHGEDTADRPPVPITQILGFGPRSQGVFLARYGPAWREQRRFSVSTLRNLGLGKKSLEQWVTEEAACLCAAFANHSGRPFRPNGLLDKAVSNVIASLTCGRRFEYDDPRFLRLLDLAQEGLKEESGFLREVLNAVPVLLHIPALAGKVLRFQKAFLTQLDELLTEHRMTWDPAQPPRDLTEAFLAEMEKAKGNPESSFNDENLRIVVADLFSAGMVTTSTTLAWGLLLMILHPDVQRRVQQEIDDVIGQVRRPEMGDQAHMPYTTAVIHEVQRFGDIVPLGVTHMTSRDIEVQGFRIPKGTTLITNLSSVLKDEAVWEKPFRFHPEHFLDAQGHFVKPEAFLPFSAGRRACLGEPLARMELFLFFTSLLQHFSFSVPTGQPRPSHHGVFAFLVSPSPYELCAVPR
Structure (SMILES),"activity, negative = inhibition",AC50
C[C@@H]1O[C@H](O[C@@H]2C[C@@H](O)[C@]3(CO)[C@H]4[C@H](O)C[C@]5(C)[C@@H](C6=CC(=O)OC6)CC[C@@]5(O)[C@@H]4CC[C@]3(O)C2)[C@@H](O)[C@H](O)[C@H]1O,,50.1 nM (active)
CC(C)Oc1cc(-n2c(=S)[nH]c3ccccc3c2=O)c(Cl)cc1Cl,-18.2% (inactive),
c1cncc(CNc2cc(-c3ccc4c(c3)OCO4)ncn2)c1,,20000 nM (active)
c1ccc(CN2CCC3(CCNCC3)CC2)cc1,-16.1% (inactive),
CCCCN1C(=O)/C(=C\c2ccco2)C(=O)N(CCc2ccccc2)C1=O,8.02% (inactive),
O=C1NC(=O)N(CCNc2ncc(C(F)(F)F)cc2Cl)C(=O)C1/C=N/OCc1c(F)cccc1Cl (stereo not given),-4.63% (inactive),
CNC[C@H](O)c1ccc(OC(=O)C(C)(C)C)c(OC(=O)C(C)(C)C)c1,-6.95% [at 25.6 µM] (inactive),
Nc1nc(N)c(Cn2ccnc2)c(=O)[nH]1,-11.4% [at 11.4 µM] (inactive),
CCS(=O)(=O)Nc1cccc(C(=C2CCCCC2)c2cnc[nH]2)c1,,7940 nM (active)
CN1CC[C@@]2(CCCN(C(=O)c3ccncc3)C2)C1,-13.8% (inactive),
N#CCCCC[N+]12CN3CN(CN(C3)C1)C2,1.51% [at 11.4 µM] (inactive),
c1csc(CN2CCCC3(CCNCC3)C2)n1,-11.9% (inactive),
N[C@@H](Cc1cc(Br)c(O)c(Br)c1)C(=O)O,10.2% [at 11.4 µM] (inactive),
O=c1c(O)c(-c2cc(O)c(O)c(O)c2)oc2cc(O)cc(O)c12,-10.3% [at 25.6 µM] (inactive),
CCNC[C@H](O)c1cccc(O)c1,-3.56% [at 25.6 µM] (inactive),
COc1ccc(OCC(=O)Nc2ccc(Cl)cc2C(=O)c2ccccc2)cc1,-2.96% (inactive),
O=C(O)[C@H]1[O][Sb][O][C@@H](C(=O)O)C1O (stereo not given in full),-8.1% [at 11.4 µM] (inactive),
C[C@H]1CC[C@@]2(NC1)O[C@@H]1C[C@@H]3[C@@H]4CC=C5C[C@@H](O)CC[C@]5(C)[C@@H]4CC[C@]3(C)[C@H]1[C@@H]2C,7.13% [at 11.4 µM] (inactive),
CN1C(=O)COc2c(C(=O)N[C@@H]3CN4CCC3CC4)cc(Cl)cc21,6.82% (inactive),
CC1CN=C(Nc2cccc3ccccc23)S1 (stereo not given),,11200 nM (active)
N#Cc1ccc(CN2CC[C@@]3(CCCNC3)C2)cc1,-9.13% (inactive),
CN1[C@@H]2CC[C@H]1CC(NC(=O)c1nn(C)c3ccccc13)C2 (stereo not given in full),-2.33% (inactive),
Cc1cc(C)nc(NC2=NCCS2)n1,1.02% (inactive),

Structure (SMILES),"activity, negative = inhibition",AC50
CCCCN(CCCC)CCC(O)c1cc2c(Cl)cc(Cl)cc2c2cc(C(F)(F)F)ccc12 (stereo not given),,3980 nM (active)
N[C@H](Cc1ccc2oc3cc(=O)c4ccccc4c-3nc2c1)C(=O)O,-14.6% [at 11.4 µM] (inactive),
N[C@@H](Cn1oc(=O)[nH]c1=O)C(=O)O,4.45% (inactive),
O=C1C=C2C=C[C@H]3C[C@@]2(O1)[C@H]1CCCCN31,1.85% [at 25.6 µM] (inactive),
C[C@H](c1ccccc1)N1CCN([C@@H](C)c2ccccc2)CC1,,63.1 nM (active)
S=C=Nc1cccc(C2(N3CCCCC3)CCCCC2)c1,,10000 nM (active)
COc1cc(CN2CCN(C(=O)COc3ccccc3)CC2)cc(OC)c1OC,-3.69% (inactive),
CCC(=Nc1cc(OC)ccc1OC)c1c(O)[nH]c(=O)[nH]c1=O,-20% (inactive),
CCC(=O)O[C@@](Cc1ccccc1)(c1ccccc1)[C@@H](C)CN(C)C,,7940 nM (active)
C[C@@H]1O[C@@H](O[C@H]2C[C@@H](O)[C@]3(CO)[C@@H]4[C@@H](O)C[C@]5(C)[C@H]([C@@H]6COC(=O)C6)CC[C@@]5(O)[C@H]4CC[C@@]3(O)C2)[C@H](O)[C@H](O)[C@@H]1O,3.18% (inactive),
Cc1ccccc1OCCN=Cc1c(O)n(C)c(=O)n(C)c1=O,-8.35% (inactive),
CN1C[C@H](CO)C=C2c3cccc4[nH]cc(c34)C[C@@H]21,,126 nM (active)
NCCP(=O)(O)O,19.4% [at 11.4 µM] (inactive),
Cc1o[nH]c(=O)c1C[C@H](N)C(=O)O,,inactive and 15.8 µM (active)
CCOc1ccc2c(c1)C(C)=CC(C)(C)N2,,2510 nM (active)
C[C@@]12CC[C@H](O[C@@H]3O[C@H](CO)[C@@H](O)[C@H](O)[C@@H]3O)C[C@@H]1CC[C@H]1[C@H]2CC[C@@]2(C)[C@@H](C3=CCOC3=O)CC[C@]12O,-0.449% [at 11.4 µM] (inactive),
NC(=O)c1ccc(C(=O)Nc2ccc([As](=O)(O)O)cc2)cc1,-0.507% [at 11.4 µM] (inactive),
CNCCc1cnc[nH]1,,inactive
NC(=O)c1cc(N2CC2)c([N+](=O)[O-])cc1[N+](=O)[O-],15.3% (inactive),
CC(C)CN1CCC2(CC1)CCN(S(C)(=O)=O)CC2,,794 nM (active)
CC(C)CC(=O)C[C@H](O)C(Cl)(Cl)Cl,2.83% [at 11.4 µM] (inactive),
CC(O)(CS(=O)(=O)c1cccc(C(F)(F)F)c1)C(=O)Nc1cccc(C(F)(F)F)c1 (stereo not given),-12.4% (inactive),
